Our source for the binding signal values is PMC7819943, “Rice protein-binding microarrays: a tool to detect cis-acting elements near promoter regions in rice”.

In all, about 35,000 sequences were measured (“fluorescence intensity (a.u.)”: median about 10,000, highest 2% from about 52,000 on). The full list was thinned out, with the highest values kept by preference.

For the experiment, the target named is T1, OsWOX13 (Oryza sativa, UniProt Q5QMM3 1-267).
T1 sequence: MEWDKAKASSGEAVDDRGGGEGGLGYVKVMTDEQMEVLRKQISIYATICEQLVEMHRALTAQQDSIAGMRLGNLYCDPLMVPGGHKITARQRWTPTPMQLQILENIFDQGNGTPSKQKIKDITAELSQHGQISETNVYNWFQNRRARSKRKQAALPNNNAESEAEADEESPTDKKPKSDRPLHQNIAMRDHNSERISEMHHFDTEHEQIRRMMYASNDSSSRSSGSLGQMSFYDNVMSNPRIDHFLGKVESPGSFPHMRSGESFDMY
Kind of experiment: protein-binding microarray (RPBM); PBS, 2% BSA, 51.3 ng/ul salmon testes DNA, 50 uM zinc acetate, 200 nM TF, 25 C, 1 h; high values mean tight binding. The note with it: protein: recombinant; tags: N-terminal polyhistidine and DsRed monomer fusion (pET32a); label: CyDye5-dUTP incorporated in the synthesized complementary strand; 3' TTTTT single-stranded linker to array surface; dsDNA, one strand shown. The method, boiled down: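 Per-feature fluorescence intensity (arbitrary units), read on an Axon 4000B scanner, is the binding signal. Transcription factors carrying an N-terminal polyhistidine tag and DsRed fusion were expressed in E. coli BL21-CodonPlus and purified on Ni–NTA. A custom Agilent array, made double-stranded by primer extension with Cy5-dUTP and blocked with 2% BSA, was incubated with 200 nM protein in PBS, 2% BSA, salmon testes DNA and 50 µM zinc acetate at 25 °C for 1 h and then washed.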
For the sequence “CGTAAACAAATAGGTCCAACATAATTTAACCTTCATAGAGCGGAGTCACCTAGTGCAG”, the binding signal was 5570 fluorescence intensity (a.u.). Consider “AGACGCATCTCCTCAATCATGCATCAACGTGCGTCATCTGCGGAGTCACCTAGTGCAG”, for which the binding signal was 3790 fluorescence intensity (a.u.).

Turning to “GTTGCATATCAATCATCAAGAATCTCTTCAGAAAGAGGAGCGGAGTCACCTAGTGCAG”, the binding signal was 14000 fluorescence intensity (a.u.).

Turning to “GTTAAATTTAAACTTGTATATTTGTGAAGTGATACATCACCGGAGTCACCTAGTGCAG”, the binding signal is 17300 fluorescence intensity (a.u.). To “ACACAACTTGTTAATTTGACCTGTAGCCCCATCATGTACACGGAGTCACCTAGTGCAG” belongs 3150 fluorescence intensity (a.u.); to “ATTCATGAATATATGAAACCTGATTGCAAATGTGCAAATCCGGAGTCACCTAGTGCAG”, 4970 fluorescence intensity (a.u.); to “TGCCTAATTGTTGCCATTGATTTGTTAGCCACACCTTTGGCGGAGTCACCTAGTGCAG”, 40300 fluorescence intensity (a.u.). In the case of “ATATTGATTGCATAAAGAAAGTTCGGTCCTGTTCACTTTGCGGAGTCACCTAGTGCAG” it was 39900 fluorescence intensity (a.u.); in that of “TTGTAATTGATTGTGGCCCATCAACTATTGCCATCACTGGCGGAGTCACCTAGTGCAG”, 64900 fluorescence intensity (a.u.). On to “TTTGATTGATGGCCATAAGTTGCCACACTTTGCCACACTTCGGAGTCACCTAGTGCAG”, for which the binding signal was 53800 fluorescence intensity (a.u.).

With “GCAAAATTGGTTTCATCAACTATTGAGTGGGTGTGCACTGCGGAGTCACCTAGTGCAG”, the binding signal is 9640 fluorescence intensity (a.u.).

Take “TGTTAGACTATGCCATCAATTGTAATTGTTGGTTCTGATGCGGAGTCACCTAGTGCAG”: the binding signal was 4250 fluorescence intensity (a.u.). To “TCAAATAATTAGAAGGGGTGAGACTTCGAATCCAAGTCGTCGGAGTCACCTAGTGCAG” belongs 14400 fluorescence intensity (a.u.); to “TAATTATTGAACACACTAATTAAGTATTACGATGCACCTCCGGAGTCACCTAGTGCAG”, 6340 fluorescence intensity (a.u.). To “TAGATAGATAGAATTGAATGGTGACCTCAGCTCCAGCTTCCGGAGTCACCTAGTGCAG” belongs 16200 fluorescence intensity (a.u.); to “AGAGGATTGATGAATGCAGCTGCAAGCACAGCACGCAGTACGGAGTCACCTAGTGCAG”, 13600 fluorescence intensity (a.u.). As for “GGTGAATTGAATGGTTGATTGCCTATCTCATCTTCCGCAGCGGAGTCACCTAGTGCAG”, the binding signal is 64100 fluorescence intensity (a.u.). To “ACAATTGAATGATTGATTGCAGCTCAAGCTTCAATCCGCACGGAGTCACCTAGTGCAG” belongs 63900 fluorescence intensity (a.u.). To “TAATCTTGAATTATTGATTTATTTATGGCTTCAGCTTTCACGGAGTCACCTAGTGCAG” belongs 7480 fluorescence intensity (a.u.); to “TGTGAATGTTGTGATTGAGGTGGTATCAGTATCATATCCGCGGAGTCACCTAGTGCAG”, 27000 fluorescence intensity (a.u.). Turning to “CTCATTAATCTTGCTCATTAATCTTGCAATTAATCCAGAACGGAGTCACCTAGTGCAG”, the binding signal was 4900 fluorescence intensity (a.u.). In the case of “TTGCTGATTGTGAATGGTGGGTGCAAGGATACACTTTTCGCGGAGTCACCTAGTGCAG” it was 23900 fluorescence intensity (a.u.); in that of “CACCAATTTGATTGTTTTATTATTTTAAATCTTCAGTACTCGGAGTCACCTAGTGCAG”, 14200 fluorescence intensity (a.u.).

With “TACTCCTGTTGATAGGTATATTGATCTGAATCATCTGGTACGGAGTCACCTAGTGCAG”, the binding signal is 3790 fluorescence intensity (a.u.). In the case of “TATTCAAATCATTTAAGTAATTATTTATTCTTTTCATATCCGGAGTCACCTAGTGCAG” it was 10000 fluorescence intensity (a.u.); in that of “TTAATTAGGAGATATTGATTGATAAACGTACCTCTTGGTGCGGAGTCACCTAGTGCAG”, 65300 fluorescence intensity (a.u.). In the case of “ATTGACTTGACGACCGCCATGAATTCATCTCATCTCATCTCGGAGTCACCTAGTGCAG” it was 5970 fluorescence intensity (a.u.). In the case of “TCTATAAATTGGCCTAGTACCTGGAAAGTGAAATCTGCCACGGAGTCACCTAGTGCAG” it was 7920 fluorescence intensity (a.u.); in that of “CAAACTAGATTTGTTGCTAAATTGAATTGTTATGTCATTACGGAGTCACCTAGTGCAG”, 22800 fluorescence intensity (a.u.). In the case of “TAGTTAATTGTGCCAAACAAAATTCAAAATTAAGACATCTCGGAGTCACCTAGTGCAG”, the binding signal was 33000 fluorescence intensity (a.u.). “CTTAATGTATGTTGATTTGTCATCACATGTATGATTAGGGCGGAGTCACCTAGTGCAG”: the binding signal was 56400 fluorescence intensity (a.u.). For “GATGATGTGACTGAAAAGTTGTATGTGTATGACATATTGACGGAGTCACCTAGTGCAG”, the binding signal is 11500 fluorescence intensity (a.u.). In the case of “AGTCAAATTAATCACGCAGCTGAATGCTGAATAATGTGTCCGGAGTCACCTAGTGCAG” it was 24000 fluorescence intensity (a.u.); in that of “TCACATTGATATTAATTAATCTAGATAAATATATATATGTCGGAGTCACCTAGTGCAG”, 17200 fluorescence intensity (a.u.). To “ATAATAAGTTAAAACCTAATCAATCATACGCTAATGACTTCGGAGTCACCTAGTGCAG” belongs 6780 fluorescence intensity (a.u.). Take “TCCTAATTGTACAATTAATTAAATTAAGTACAGTCCTATGCGGAGTCACCTAGTGCAG”: the binding signal is 53000 fluorescence intensity (a.u.). To “GGATTAATTAGGCTTAATAAATTCATCTCGCAGTTTTCTGCGGAGTCACCTAGTGCAG” belongs 26200 fluorescence intensity (a.u.); to “CGTTTTGTTAAATTAAAATAAATTAACAAGCCCAATTGCACGGAGTCACCTAGTGCAG”, 22300 fluorescence intensity (a.u.). For the sequence “ACATTGACACCAATCTTGAACATAATAGCGCATTACAGTACGGAGTCACCTAGTGCAG”, the binding signal was 7300 fluorescence intensity (a.u.). Take “GTTTAATTAATTATATGTTAATGATTTTCTTTTCATGCCCCGGAGTCACCTAGTGCAG”: the binding signal is 65400 fluorescence intensity (a.u.).

As for “TTGGAGATGATTGATTGGAAATCTTCTTCCAGTCTCCTCTCGGAGTCACCTAGTGCAG”, the binding signal was 61700 fluorescence intensity (a.u.). As for “GTGACAAACTGACAACAGGTTGTTTAGTTTTCCATGATTACGGAGTCACCTAGTGCAG”, the binding signal is 4530 fluorescence intensity (a.u.). As to “GATAATGATATGACCATGGTGATTTCGTCAATCTCAATACCGGAGTCACCTAGTGCAG”, the binding signal is 12100 fluorescence intensity (a.u.).
